Results on 47 molecules are retold here after PubChem BioAssay AID894 (National Center for Advancing Translational Sciences (NCATS), 2007).

In all, about 150,000 compounds went through this assay and about 6,500 (4.3%) were called active. About 12% were inconclusive and are not listed. What follows is part of a selection rich in actives, with near analogues and random picks from the rest. A number with no mark means an inactive call. Calls follow the shape of the dose curve; as a rule, active = well fitted inhibition curve with a large enough effect (not every such curve was filed as active); inconclusive = small, poorly fitted or top-dose-only effect, or another doubt; inactive = no such curve, though single readings can be large or run the other way.
% is scaled to controls: 0 for no effect and ±100 for the full control effect; potency is read from the fitted curve at half-maximal effect.

Chain of 15-hydroxyprostaglandin dehydrogenase [NAD(+)] (Homo sapiens) (P15428 whole entry, looked up): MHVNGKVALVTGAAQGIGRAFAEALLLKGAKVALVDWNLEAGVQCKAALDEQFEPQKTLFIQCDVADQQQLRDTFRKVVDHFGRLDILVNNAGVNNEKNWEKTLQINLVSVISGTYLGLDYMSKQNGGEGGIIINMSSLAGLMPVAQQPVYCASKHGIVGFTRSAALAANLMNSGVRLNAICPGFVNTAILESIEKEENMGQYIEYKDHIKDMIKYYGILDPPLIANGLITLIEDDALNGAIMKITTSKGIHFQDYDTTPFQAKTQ

The target in this assay is 15-hydroxyprostaglandin dehydrogenase [NAD(+)] (Homo sapiens) (UniProt P15428). Description: qHTS Assay for Inhibitors of HPGD (15-Hydroxyprostaglandin Dehydrogenase). The settings on record: purified HPGD, NADH fluorescence kinetic, PGE2 substrate; activity change, negative = inhibition: active compounds read low. The text has this:
Human 15-Hydroxyprostaglandin dehydrogenase (HPGD) catalyzes the inactivation of prostaglandin E2, and plays a major role in cancer biology by antagonizing the oncogenic potential of cyclooxygenase type 2 (COX2). Assays are available, based on absorbance/fluorescence increase of NADH with the substrate 15-OH prostaglandin E2. References 1. Myung SJ, Rerko RM, Yan M, Platzer P, Guda K, Dotson A, Lawrence E, Dannenberg AJ, Lovgren AK, Luo G, Pretlow TP, Newman RA, Willis J, Dawson D, Markowitz SD. 15-Hydroxyprostaglandin dehydrogenase is an in vivo suppressor of colon tumorigenesis. […] 2. Yan M, Rerko RM, Platzer P, Dawson D, Willis J, Tong M, Lawrence E, Lutterbaugh J, Lu S, Willson JK, Luo G, Hensold J, Tai HH, Wilson K, Markowitz SD. 15-Hydroxyprostaglandin dehydrogenase, a COX-2 oncogene antagonist, is a TGF-beta-induced suppressor of human gastrointestinal cancers. Proc Natl Acad Sci U S A. 2004 Dec 14;101(50):17468-73. 3. Yang L, Amann JM, Kikuchi T, Porta R, Guix M, Gonzalez A, Park KH, Billheimer D, Arteaga CL, Tai HH, Dubois R, Carbone DP, Johnson DH. Inhibition of Epidermal Growth Factor Receptor Signaling Elevates 15-Hydroxyprostaglandin Dehydrogenase in Non-Small-Cell Lung Cancer. Cancer Res. 2007 Jun 15;67(12):5587-5593. Inhibition of HPGD activity was screened by utilizing prostaglandin as an electron donor and NAD+ as an electron acceptor/cofactor. An increase in the fluorescence intensity due to conversion of NAD+ to NADH was used to measure the enzyme activity. NIH Chemical Genomics Center [NCGC] Structural Genomics Consortium [SGC]
Buffer: 50 mM Tris-HCl, 0.01% Tween 20, pH 8. Enzyme Buffer: 50 mM Tris-HCl, 0.5 mM NAD+ and 0.01% Tween 20, pH 8. Reagents/Controls: Buffer in columns 3 and 4 as negative control (no enzyme). Substrate/cofactor solution: 1 mM NAD+ and 30 uM prostaglandin (Sigma, prostaglandin E2, # P5640) final concentrations dispensed throughout the plate. Enzyme: 20 nM HPGD final concentration in columns 1, 2, 5-48. Column 1 and 2 is neutral (100% activity). A titration of control inhibitor GW5074 (G6416 Sigma-Aldrich, St. Louis, MO) top concentration 10 mM in DMSO, then 1:2 dilution for a total of 16 concentrations in duplicate) was pin-transferred into column 2. Assay Steps: Three uL of enzyme were dispensed to 1536-well Greiner black solid bottom plates. Compounds and control inhibitor (23 nL) were transferred via Kalypsys PinTool. The plates were incubated for 15 min at room temperature, and then 1 uL of substrate/cofactor solution was added to start the reaction. The plates were immediately transferred to and read 5 times every 30 seconds on ViewLux High-throughput CCD imager (Perkin-Elmer) using 360 nm excitation and 450 nm emission fluorescence protocol. The fluorescence intensity difference between the last and the first time points was used to compute reaction progress.
Background: In qHTS, concentration-response curves come from the screen itself.
As for `CCCC(NC(=O)c1ccco1)c1nc2ccccc2[nH]1` (configuration not stated), the activity change, negative = inhibition was -3.61%. Consider `CCC(C)NC(=O)CCCc1ccccc1` (configuration not stated), for which the activity change, negative = inhibition is -18.7%. Regarding `Cc1ccc2sc(NNC(=O)c3ccc4c(c3)OCCO4)nc2c1C`, the Potency was 11.2 µM (active).

On to `CC(=O)c1c(N2CCN(c3ccc(F)cc3)CC2)nc(=S)n(-c2ccccc2)c1C`, for which the activity change, negative = inhibition was -7.92%. For the molecule `CC(=O)c1c(Nc2ccccc2)sc(C(=O)c2ccccc2)c1C`, the activity change, negative = inhibition was -1.98%. For `CCC(=O)/C=C1\Sc2ccccc2N1CC`, the activity change, negative = inhibition was -16.1%.

For the molecule `COCCNc1ncnc2ccc(-c3ccccc3CN(C)C)cc12`, the activity change, negative = inhibition was -8.98%. `CN1CCC(=NNC(=O)c2ccc(N(Cc3ccc(Cl)cc3)S(C)(=O)=O)cc2)CC1`: the activity change, negative = inhibition was -8.83%.

With `O=C(c1ccc(Cl)c(Cl)c1)N1CCCC1`, the Potency is 20 µM (active). Regarding `CSc1c(SCc2ccccc2)cnn(Cc2ccccc2)c1=O`, the Potency is 25.1 µM (active).

As to `CCC1CCCCN1C(=S)Nc1ccc(C(C)=O)cc1` (configuration not stated), the activity change, negative = inhibition was -21.2%. Regarding `Oc1c(C=Nc2cccc3nsnc23)ccc2ccccc12`, the Potency is 25.1 µM (active). Consider `CC(C)NC(=O)CSc1ccccc1C(=O)NCc1ccc2c(c1)OCO2`, for which the activity change, negative = inhibition was -1.41%. As to `Cc1ccn(-c2cccc(-n3ccc(C)n3)n2)n1`, the activity change, negative = inhibition is -19.2%.

For `CSC(=S)N/N=C/c1c[nH]c2ccccc12`, the activity change, negative = inhibition is -6.73%. `Cc1cnc(NC(=O)CSc2c(Cl)cccc2Cl)s1`: the activity change, negative = inhibition is -12.6%.

Regarding `C[C@H]1Cc2c(COc3ccccc3)nc3c(c2CO1)CN(C(=O)NCc1ccco1)CC3`, the activity change, negative = inhibition is -1.13%. Consider `CCCCCCOC(=O)NCC(O)c1ccccc1` (configuration not stated), for which the activity change, negative = inhibition is -19.8%. Same read-out and setting: in the case of `COc1ccc(NC(=S)N2CCCC(CO)C2)c(OC)c1` (configuration not stated) it was -2.74%.

As to `Cc1nc2ccc(S(=O)(=O)NC(C(=O)N3CCCCCC3)C(C)C)cc2s1` (configuration not stated), the activity change, negative = inhibition is -2.12%. With `CCOC(=O)c1nc(-c2ccc3c(c2)OCO3)[nH]c1C`, the activity change, negative = inhibition was -11.1%. For the molecule `CC(=O)Nc1ccc(NC(=O)C(C)OC(=O)c2ccccc2C(=O)c2ccc(Cl)c([N+](=O)[O-])c2)cc1` (configuration not stated), the activity change, negative = inhibition is -2.62%. Consider `Cn1c(=O)[nH]c(=O)c2c1nc(Br)n2CCCCSc1nc2ccccc2o1`, for which the Potency is 25.1 µM (active). As to `C/C(=N\NS(=O)(=O)c1ccc(Cl)cc1)c1ccc(NC(=O)c2ccco2)cc1`, the activity change, negative = inhibition was -18.3%.

Regarding `O=C(Nc1ccc2nc3n(c(=O)c2c1)CCCCC3)c1ccccc1Cl`, the activity change, negative = inhibition was -20.5%. `COCCCNC(=O)COc1cc(C)c(Cl)c(C)c1`: the activity change, negative = inhibition is -21.9%. For `Cc1nc2ccccc2c(=O)n1CCCn1ccnc1`, the activity change, negative = inhibition was -6.43%. `Cc1cc(=O)n2nc(N3CCCC(C(=O)NCCC4=CCCCC4)C3)sc2n1` (configuration not stated): the activity change, negative = inhibition is -11.9%.

With `Cc1ccc(NC(=O)NC(=O)N(C2CCCCC2)S(=O)(=O)c2ccccc2)cc1`, the activity change, negative = inhibition is -16%. With `Cc1nn(Cc2ccccc2)c(Cl)c1C(=O)OC1CCOC1=O` (configuration not stated), the Potency is 15.8 µM (active). Turning to `CC(=O)NC1=NN(C(C)=O)C(C)(c2ccc(C)cc2)S1` (configuration not stated), the activity change, negative = inhibition is -5.01%.

For `O=C1CCCC(O)=C1N=Nc1ccc2ncsc2c1`, the Potency is 31.6 µM (active). For the molecule `CCCN(CCC)C(=S)Nc1cc(C(=O)OC)ccc1C(=O)OC`, the activity change, negative = inhibition is -9.23%. With `CC(C)CNC(=O)c1cc(-c2ccc(Br)cc2)on1`, the activity change, negative = inhibition was -23.1%.

Consider `CCCc1cc(=O)[nH]c(SCc2ccc(C#N)cc2)n1`, for which the Potency is 15.8 µM (active).

Consider `O=C(Nc1ccn(Cc2ccc(F)cc2)n1)c1ccncc1`, for which the activity change, negative = inhibition was 1.11%. Regarding `CN(c1ccccc1)S(=O)(=O)c1cccc(NC(=O)Cc2c(F)cccc2Cl)c1`, the activity change, negative = inhibition is -8.06%. With `COc1ccc(S(=O)(=O)NC(C)C)cc1C(=O)NC1CCCCC1`, the activity change, negative = inhibition is -17.6%.

For `Cc1n[nH]c(=S)n1/N=C/c1ccc(Br)o1`, the activity change, negative = inhibition is -10%.

With `COCCOC(=O)c1c(C)oc2cc(Br)c(OCC(N)=O)cc12`, the activity change, negative = inhibition is -7.04%. In the case of `CCCc1cc(=O)[nH]c(SCc2cc(=O)oc3c(C)c(C)ccc23)n1`, the Potency is 3.55 µM (active).

On to `Cc1ccc(C(=O)NCC2CCCO2)o1` (configuration not stated), for which the activity change, negative = inhibition is -12%.

In the case of `COc1ccc2c(c1)CCc1c(C(=O)N3CCCC3)noc1-2`, the Potency is 20 µM (active). In the case of `CCCc1[nH]nc2c1C(C1CC=CCC1)C(C#N)=C(N)O2` (configuration not stated), the activity change, negative = inhibition was -1.94%. As for `CSC1=N/C(=C\c2ccc3c(c2)OCO3)C(=O)S1`, the activity change, negative = inhibition is -15.7%. For the molecule `Cc1cccc(Cn2c(SCCO)nc3c2c(=O)n(C)c(=O)n3C)c1`, the activity change, negative = inhibition was -7.66%. On the same count and under the same terms, the result for `Cc1cccc(N2CCN(C(=O)/C=C/c3ccco3)CC2)c1C` reads -20.4%.
